28 molecules from PubChem BioAssay (NCI) can be followed below.

Compounds without any hit were thinned out: in the full panel of roughly 79,000, 15% have a hit. Activity calls are given as the source filed them. Cut-off read from the data, not from the text of the source: active = growth inhibition above about 70%; inactive = the rest.

A short description of this test: NCI Yeast Anticancer Drug Screen. Data for the bub3 strain (AID 167). To be noted: S. cerevisiae bub3 mutant strain, at 3.7 µM, active compounds read high. In short, it runs like this:
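Growth of a checkpoint-deficient yeast mutant is measured after compound exposure. Values represent inhibition relative to vehicle.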
Turning to `CNC(=O)OCc1c(COC(=O)NC)c(C)n(-c2ccc(Cl)c(Cl)c2)c1C`, the growth inhibition is -36% (inactive).
As for `COc1ccc2nc(N/N=C/c3sccc3C)cc(C)c2c1`, the figure is 14% (inactive).
Consider `O=C(O)/C=C\C(=O)NNc1ccc(Br)cc1`, for which the growth inhibition is 60% (inactive).
As for `S=c1[nH]nc(Cc2ccccc2)c(=S)[nH]1`, the figure is 21% (inactive).
Consider `COc1ccc2nc3cccc([N+](=O)[O-])c3c(NCCCO)c2c1`, for which the growth inhibition is 14% (inactive).
As for `CCN(CC)CCSc1c2ccccc2nc2cc(NCC(=O)Nc3ccccc3-c3ccccc3NC(=O)CNc3ccc4c(SCCN(CC)CC)c5ccccc5nc4c3)ccc12`, the growth inhibition is 30% (inactive).
`Cc1ccc(N(C=O)c2c([N+](=O)[O-])cc([N+](=O)[O-])c3c2=[N+]([O-])CN=3)cc1`: the growth inhibition was 5% (inactive).
Regarding `COc1ccc(C(=O)OCCc2ccccc2)cc1`, the growth inhibition is 12% (inactive).
Regarding `COc1ccc(C(=O)NCCN(C)C)c2nc3ccccc3cc12`, the growth inhibition is 11% (inactive).
As for `NCC(O)CSCc1ccc(Cl)cc1` (stereo not drawn), the figure is -2% (inactive).
To `CN(C)/N=N/c1nc[nH]c1C(N)=O` belongs 1% (inactive); to `O=c1[nH]c(=O)n(CCCO)cc1F`, -22% (inactive).
With `COc1ccc(/C(=N/O)c2ccccc2C2=Nc3ccccc3C(NCc3ccccc3)O2)cc1C` (stereo not drawn), the growth inhibition was 2% (inactive).
As for `CCCC(=O)OC(OC(=O)CCC)c1ccc([N+](=O)[O-])o1`, the figure is -5% (inactive).
As for `O=C(/C(=C/c1ccccc1)CBr)c1ccccc1`, the figure is 0% (inactive).
Consider `O=C(Cc1ccccc1F)NC1=C(Cl)C(=O)c2ccccc2C1=O`, for which the growth inhibition was 17% (inactive).
To `Cc1cccc(N2CCN(C(=O)/C(=C/c3ccccc3)NC(=O)c3ccccc3)CC2)c1` belongs -1% (inactive).
To `c1cc(Nc2ccc3c(c2)OCO3)c2cc(C3CCCCC3)ccc2n1` belongs -3% (inactive); to `Cc1ccc2nc(N/N=C/c3ccc(C)s3)cc(C)c2c1`, 5% (inactive); to `COc1cc(NCCCCCNC(C)C)c2ncccc2c1Cl`, -1% (inactive).
To `COc1ccc2cc(CN3CCC(C4CCN(Cc5ccc6cc(OC)ccc6c5)CC4)CC3)ccc2c1` belongs -35% (inactive); to `CC(=O)O/N=C/c1c2ccccc2cc2ccccc12`, 12% (inactive); to `CC[C@@]1(OC(=O)CN(C)C)C(=O)OCc2c1cc1n(c2=O)Cc2cc3ccccc3nc2-1`, -9% (inactive).
On to `CC1(C)CC(=O)C(C(CC(c2ccccc2)c2cc3c(cc2O)OCO3)C2=C(O)CC(C)(C)CC2=O)=C(O)C1` (stereo not drawn), for which the growth inhibition was -9% (inactive).
As for `CCCCCCC(CCl)c1sc(-c2csc(CCNC(=O)OC(C)(C)C)n2)nc1C(=O)OC` (stereo not drawn), the figure is 0% (inactive).
As for `CCOC(=O)C1=C(C)NC(C)=C(C(=O)OCC)C1c1cccc([N+](=O)[O-])c1`, the growth inhibition was -5% (inactive).
As for `Cc1ccc2c(/C=C/c3ccc(N(C)C)cc3)ccnc2c1C`, the figure is 7% (inactive).
Take `O=C1C(Br)=CC(Br)(Br)C=C1Br`: the growth inhibition is -16% (inactive).
